About 79,000 compounds went through this panel and 15% of them were active in at least one assay; those are over-represented in the sample as a whole. The source made the active and inactive calls. Rule as the data show it: active = growth inhibition above about 70%; inactive = the rest.

This test in a line: NCI Yeast Anticancer Drug Screen. Data for the bub3 strain (AID 167). The note with it: S. cerevisiae bub3 mutant strain, at 50.0 µM, hits give high values. As to the method:
Growth inhibition of yeast strains with defined genetic alterations is measured as a screen for potential anti-cancer activity. Selected strains with alterations in DNA damage repair or cell cycle control were exposed to compounds and growth inhibition was measured relative to vehicle treated controls. The strain used in this assay is bub3
For `Cn1ncc(C(=O)O)c1[N+](=O)[O-]`, the growth inhibition was -6.2% (inactive). Turning to `CCCc1c(O)cccc1O`, the growth inhibition is -5.55% (inactive).

Turning to `Clc1nncc(SCc2ccccc2)c1SCc1ccccc1`, the growth inhibition was 22.5% (inactive). For `CCC(=O)C(CCN(C)C)c1ccccc1` (stereo not given) the value was -11.1% (inactive); for `COc1ccc(/C=C2\CCC(C)(CN(C)C)C2=O)cc1` (stereo not given), 4.35% (inactive). For `C/C=C(\C)CCC(C)(O)CC` (stereo not given) the value was -22.4% (inactive); for `Cc1ccc(Sc2ccc3ccccc3c2)nc1`, 5.05% (inactive).

For `COc1cc2ccc(/C=C/C(=O)c3ccc4c(c3)OCO4)cc2cc1OC`, the growth inhibition is 6.4% (inactive). For `COC(=O)C1CCCC(=O)C1C(=O)OC` (stereo not given) the value was -23% (inactive); for `Cc1cc(C)c2c(ccc3ccccc32)n1`, -19.9% (inactive); for `O=S(=O)(c1ccc(Cl)cc1)c1ccccc1C1=NCCN1`, -43.8% (inactive). With `CC1(C)CNC(C)(C)CN1`, the growth inhibition was 17.5% (inactive).

As to `Cc1c2oc3c(C)ccc(C(=O)NCCc4ccccn4)c3nc-2c(C(=O)NCCc2ccccn2)c(N)c1=O`, the growth inhibition was -5.45% (inactive). For `CCC(=O)Oc1ccc(C(OC(=O)CC)OC(=O)CC)cc1OC` the value was 9.45% (inactive); for `COc1cc2cccnc2c2[nH]c(=O)c3c(c12)CCC3`, 7.2% (inactive). The value for `O=C1Nc2c(Cl)cc(Cl)cc2C1=O` was 38% (inactive); that for `O=C(NNC(=O)c1ccc(Cl)cc1Cl)c1ccccc1` was -9.2% (inactive); that for `C=C1OC(=O)C(N)=C1C(C)=O` was 3.9% (inactive). The value for `CCCCCCC1C=CC(CCCCCCCC(=O)O)C(/C=C/CCCCCCCC(=O)O)C1CCCCCC` (stereo not given) was -25% (inactive); that for `Cc1ccc(NC(=S)N(CCC#N)C2CCCCC2)cc1` was 6.3% (inactive). As for `CC12CC(=O)C3C(CCC4CC(OS(=O)(=O)O)CCC43C)C1CC1OC(=O)C=C12` (stereo not given), the growth inhibition is -0.9% (inactive).

As to `Cn1c2nc(-[n+]3ccc(N4CCOCC4)cc3)nc-2c([O-])n(C)c1=O`, the growth inhibition was -10.8% (inactive). Turning to `CCOc1cc(=O)cc2n(-c3cc(OCC)c(OC)c(OCC)c3)c3ccccc3nc1-2`, the growth inhibition was -1.4% (inactive). The value for `CCOC(=O)C(CCC(c1ccc(OC)cc1)c1ccc(OC)cc1)C(=O)OCC` was 27.6% (inactive); that for `Cc1nc(-c2ccccc2)ncc1C(O)CN(C)C` (stereo not given) was -30.4% (inactive); that for `NS(=O)(=O)c1ccc(NC(=O)c2cccc3c(=O)c4ccccc4[nH]c23)cc1` was -6% (inactive).

Regarding `O=C1Nc2ccc3[nH]ncc3c2C1=O`, the growth inhibition is -9.55% (inactive).

On to `c1ccc(Cc2c[nH]c3ccccc23)cc1`, for which the growth inhibition was -1.85% (inactive).

For the compound `O=CC1CCCO1` (stereo not given), the growth inhibition is 6.45% (inactive). Turning to `CN(C)c1ccc(/C=C2\CCc3ccccc3C2=O)cc1Br`, the growth inhibition is 3.95% (inactive).

With `Cc1cccc(-n2c(N)cc(=O)[nH]c2=S)n1`, the growth inhibition was -10.1% (inactive). For the compound `c1ccc(-c2ccc(-c3cc4ccccc4c4ccccc34)cc2)cc1`, the growth inhibition was -10.3% (inactive). For `OCCC1=CCC1` the value was 4.95% (inactive).

Turning to `Cc1cccc(C)c1NC(=O)C1C(=O)N(c2c(C)cccc2C)C(=O)/C1=N\NC(N)=S` (stereo not given), the growth inhibition was -31.1% (inactive). For `COc1ccc(COCc2ccc(OC)cc2)cc1` the value was 13.8% (inactive). The value for `O=S1(=O)NNC(=NCc2ccc(Cl)c(Cl)c2)c2ccccc21` was 3.2% (inactive); that for `CCC(C(=O)c1cccs1)C(O)(C(F)(F)F)C(F)(F)F` (stereo not given) was -31.4% (inactive); that for `C[C@]12CCC(=O)C=C1CC[C@@H]1[C@@H]2CC[C@@]2(C)[C@H]1CC[C@]2(O)C(=O)CCC#N` was -16.8% (inactive). As for `Cc1ccc(C(=O)c2ccccc2C(=O)O)cc1C`, the growth inhibition was 9.2% (inactive). Take `CCOC(Nc1ccc(Cl)cc1Cl)C(=O)c1ccccc1` (stereo not given): the growth inhibition was 11.8% (inactive).

(Values after PubChem BioAssay (NCI).)
